Measurements published in PubChem BioAssay (NCI).
This is part of a sample that, as a whole, favours compounds with a hit. Of some 83,000 tested, about 20% had one in any assay.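 Percent growth is the endpoint: 0 to 100 indicates growth inhibition (40 means 60% inhibition), 0 means no net growth, and negative values indicate cell death.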 Calls of active or inactive are those of the source. The calls were made as follows: active = growth percent below 10; inactive = the rest.

Tests used:
Assay in all cases: NCI-60 one-dose screen, 48 h (100 = growth as untreated, 0 = no growth, -100 = all killed)
Conditions in all cases: 10 µM unless noted
HCT-15 colon = system: HCT-15 colon
HT29 colon = system: HT29 colon
SNB-75 CNS = system: SNB-75 CNS
SNB-19 CNS = system: SNB-19 CNS
U251 CNS = system: U251 CNS
PC-3 prostate = system: PC-3 prostate
SK-MEL-5 melanoma = system: SK-MEL-5 melanoma
UACC-62 melanoma = system: UACC-62 melanoma
LOX IMVI melanoma = system: LOX IMVI melanoma
SK-MEL-28 melanoma = system: SK-MEL-28 melanoma

| Compound | growth (HCT-15 colon) | growth (HT29 colon) | growth (SNB-75 CNS) | growth (SNB-19 CNS) | growth (U251 CNS) | growth (PC-3 prostate) | growth (SK-MEL-5 melanoma) | growth (UACC-62 melanoma) | growth (LOX IMVI melanoma) | growth (SK-MEL-28 melanoma) |
| --- | --- | --- | --- | --- | --- | --- | --- | --- | --- | --- |
| C#C[C@@]1(O)[C@@H](CO)O[C@@H](n2cc(-c3ccco3)c3c(N)ncnc32)[C@@H]1O | 59.3% (inactive) | 28.8% (inactive) | 14.6% (inactive) | 94.4% (inactive) | 81.8% (inactive) | 49.1% (inactive) | 89% (inactive) | 80.2% (inactive) | 65.6% (inactive) | 93.2% (inactive) |
| C=CCn1c(SCC(=O)Nc2ccc(C(=O)/C=C/c3cc(OC)c(OC)c(OC)c3)cc2)nnc1-c1ccc(Cl)cc1 | -1.47% (active) | -43.1% (active) | 20.1% (inactive) | 35.2% (inactive) | -3.31% (active) | 28.3% (inactive) | 9.64% (active) | 22.1% (inactive) | -22.4% (active) | 59% (inactive) |
| Cc1[nH]c(N=Nc2ccccc2)nc1N=Nc1ccccc1 | 22.8% (inactive) | 31.2% (inactive) | 45.1% (inactive) | 47.7% (inactive) | 15.9% (inactive) | 36.4% (inactive) | 48.1% (inactive) | -19.7% (active) | 3.24% (active) | 52.2% (inactive) |
| C#Cc1ccccc1NC(=O)c1sc2nc3c(cc2c1N)CCCCC3 | 97.6% (inactive) | 81.3% (inactive) | 90.4% (inactive) | 109% (inactive) | 99% (inactive) | 97.7% (inactive) | 97.2% (inactive) | 95.2% (inactive) | 95.8% (inactive) | 111% (inactive) |
| CSc1cccc(NC(=O)Nc2nc3c(C)cccc3s2)c1 | 97.9% (inactive) | 99.5% (inactive) | 76.7% (inactive) | 98.2% (inactive) | 98.9% (inactive) | 95.7% (inactive) | 95.6% (inactive) | 78.3% (inactive) | 97.5% (inactive) | 112% (inactive) |
| CCC1=C[C@H]2CN(CCc3c([nH]c4ccccc34)[C@@](C(=O)OC)(c3cc4c(cc3OC)N(C)[C@H]3[C@@](O)(C(=O)OC)[C@H](OC(C)=O)[C@]5(CC)[C@@H]6C[C@@H]6CN6CC[C@]43[C@@H]65)C2)C1 | 7.44% (active) | -18.4% (active) | -3.68% (active) | 21.1% (inactive) | 13% (inactive) | 29.4% (inactive) | -25.5% (active) | 17% (inactive) | 17% (inactive) | 58.5% (inactive) |
| C#C[C@@]1(O)[C@@H](CO)O[C@@H](n2ccc3c(N)ncnc32)[C@@H]1O | 2.94% (active) | 2.83% (active) | -25.6% (active) | 7.29% (active) | 3.15% (active) | -21.4% (active) | -52.7% (active) | -16.5% (active) | -68.6% (active) | 63.6% (inactive) |
| COc1ccc2nc(-c3ccc(Cl)cc3)cc(C(=O)N3N=C(c4ccc(N)cc4)CC3c3ccccc3)c2c1 (stereo not given) | 26.7% (inactive) | 19.6% (inactive) | 44.3% (inactive) | 49.6% (inactive) | 50.7% (inactive) | 35.9% (inactive) | 39.4% (inactive) | 37% (inactive) | 40.4% (inactive) | 61.7% (inactive) |
| CCCCn1c(=O)c(/C=C/C(=O)/C=C/c2ccc(O)c(OC)c2)cc2ccc(Cl)cc21 | 9.41% (active) | -41.7% (active) | 54.8% (inactive) | 38.3% (inactive) | 3.33% (active) | 27.2% (inactive) | 3.38% (active) | 2.4% (active) | -51.3% (active) | 38.8% (inactive) |
| CCCCc1ccc(N=Nc2ccc(OCC[N+](C)(C)C)cc2)cc1 | 61% (inactive) | 26.3% (inactive) | 15.4% (inactive) | 1.8% (active) | -51.1% (active) | 24.2% (inactive) | 89.4% (inactive) | 53.9% (inactive) | 33.6% (inactive) | 88.9% (inactive) |
| COc1ccc2nc(-c3ccc(Cl)cc3)cc(-c3nnc(SC/C(=N/O)c4ccccc4)o3)c2c1 | 48.3% (inactive) | 27% (inactive) | 84.8% (inactive) | 68.4% (inactive) | 17.3% (inactive) | 30% (inactive) | 25.9% (inactive) | 49.1% (inactive) | 44.2% (inactive) | 44.2% (inactive) |
| CNS(=O)(=O)c1cccc(-c2ccc3c4c(n(C)c(=O)c3c2)-c2ccccc2C4=O)c1 | 30.5% (inactive) | 45.8% (inactive) | 65.9% (inactive) | 31.3% (inactive) | 23.2% (inactive) | 73.4% (inactive) | 48.3% (inactive) | 56.3% (inactive) | 35.1% (inactive) | 93% (inactive) |
| COc1cc(C(=O)N2CCN(c3ccccc3OC)CC2)c(NC(=O)c2cnccn2)cc1OCc1ccccc1 | 81.9% (inactive) | 106% (inactive) | 102% (inactive) | 85.9% (inactive) | 83.2% (inactive) | 70.9% (inactive) | 78.4% (inactive) | 73.3% (inactive) | 75.5% (inactive) | 132% (inactive) |
| O=C(/C(=C/c1ccc([N+](=O)[O-])cc1)SCc1ccc(F)cc1)c1ccc(Cl)cc1 | 5.41% (active) | 8.59% (active) | 83.3% (inactive) | 47.4% (inactive) | 0.994% (active) | 47.4% (inactive) | 54.2% (inactive) | 37.5% (inactive) | 3.68% (active) | 93.1% (inactive) |
| CCCCCCN1C(=O)CN=C1Nc1ccc2cc3ccc(NC4=NCC(=O)N4CCCCCC)cc3nc2c1 | 49% (inactive) | 15.5% (inactive) | 61.7% (inactive) | 48.4% (inactive) | 22.1% (inactive) | 51% (inactive) | 82.6% (inactive) | 82.6% (inactive) | -41.8% (active) | 85.9% (inactive) |
| CCCCCCCc1n(Cc2ccc3ccccc3c2)c2ccccc2[n+]1Cc1ccc2ccccc2c1 | -80% (active) | -84.3% (active) | -86.8% (active) | -77.9% (active) | -79.8% (active) | -88.7% (active) | -92.8% (active) | -89.6% (active) | -75.1% (active) | -85.4% (active) |
| Cc1ccc(CS/C(=C\c2ccc([N+](=O)[O-])cc2)C(=O)c2ccc(F)cc2)cc1 | -6.39% (active) | -20.1% (active) | 79.8% (inactive) | 34.6% (inactive) | -20.4% (active) | 40.9% (inactive) | 62.7% (inactive) | 30.9% (inactive) | -4.93% (active) | 93.5% (inactive) |
| O=C(/C(=C\c1c(-c2ccccc2)[nH]c2ccccc12)S(=O)(=O)c1ccccc1)c1ccccc1 | 57.4% (inactive) | 65.9% (inactive) | 45.4% (inactive) | 73.8% (inactive) | 58.6% (inactive) | 16.6% (inactive) | 47.7% (inactive) | 39.8% (inactive) | 58.9% (inactive) | 76.2% (inactive) |
| COc1cc(NCC(=O)Nc2cc(Nc3ccc(C)cc3)ncn2)c(Cl)c(OC)c1Cl | 89.9% (inactive) | 95.3% (inactive) | 78.4% (inactive) | 95.9% (inactive) | 87.2% (inactive) | 69.1% (inactive) | 91.6% (inactive) | 75.3% (inactive) | 84.5% (inactive) | 107% (inactive) |
| O=C(Nc1cc(Nc2ncccc2-c2ncnc3nc[nH]c23)ccc1F)c1cc(C(F)(F)F)cc(C(F)(F)F)c1 | -67% (active) | -23.8% (active) | -39.5% (active) | 13.7% (inactive) | -12.1% (active) | -45.1% (active) | -17.5% (active) | -23.6% (active) | -69.4% (active) | -66.1% (active) |
| Cc1ccc(C(=O)O)o1 | 112% (inactive) | 92.4% (inactive) | 90.7% (inactive) | 112% (inactive) | 98.3% (inactive) | 90.2% (inactive) | 102% (inactive) | 107% (inactive) | 100% (inactive) | 108% (inactive) |
| COc1cc(-c2csc(NC(=O)Nc3ccc(C(F)(F)F)cc3)n2)cc(OC)c1OC | 10.6% (inactive) | 3.06% (active) | -12.1% (active) | 14.1% (inactive) | 6.12% (active) | 3.3% (active) | -54.7% (active) | -0.579% (active) | 4.24% (active) | 16.3% (inactive) |
| Cn1nc(C(F)(F)F)c(-c2cc(C(F)(F)F)cc(C(F)(F)F)c2)c1-c1ccc(OCc2ccc(Cl)cc2)cc1O | 7.5% (active) | 3.77% (active) | 4.92% (active) | 22.6% (inactive) | 6.17% (active) | 10.7% (inactive) | -36.6% (active) | 3.02% (active) | 6.23% (active) | 28% (inactive) |
| CCn1cc(C(=O)O)c(=O)c2cc(F)c(N3CCN(CC(=O)Nc4ccc(/C(C)=N/OC)cc4)CC3)cc21 | 90.5% (inactive) | 94% (inactive) | 76.8% (inactive) | 91.7% (inactive) | 94.3% (inactive) | 85.5% (inactive) | 96.4% (inactive) | 90.5% (inactive) | 80% (inactive) | 100% (inactive) |
